# Measured values published in PubChem BioAssay AID779 (Sanford-Burnham Center for Chemical Genomics, 2007).
# Unmarked numbers belong to inactive results. How the calls were made is not given here.
# Assay: placental alkaline phosphatase inhibitors, dose response, counter-screen, biochemical, colorimetric (AID 779)
# Details: PLAP counter-screen, colorimetric OD read-out
row,Structure (SMILES),IC50 [µM]
1,CCN(CC)C(=O)CSc1nc2cc(OC)c(OC)cc2c(=O)n1Cc1ccc(Cl)cc1,> 50
2,COc1ccccc1N1CSC2=C(C#N)C(c3ccc(SC)cc3)CC(=O)N2C1 (stereo unspecified),> 50
3,C=CCOC(=O)c1cc(-c2ccc(/C=C3\C(=O)NC(=O)C(C#N)=C3C)o2)ccc1Cl,> 50
4,O=C(CCN1C(=O)/C(=C/C=C/c2ccccc2)SC1=S)Nc1nccs1,> 50
5,CCn1c2ccc(Cl)cc2c2nc3ccccc3nc21,> 50
6,Fc1ccc(-c2cc3nc4c(c(N5CCOCC5)n3n2)CCCC4)cc1,> 50
7,CCCSC1=N/C(=C\C=C\c2ccco2)C(=O)S1,> 50
8,CCCn1nc(-c2ccccc2)c2nc3ccccc3nc21,> 50
9,O=C1CCCC2=C1C(c1ccco1)Nc1ccc3ccccc3c12 (stereo unspecified),> 50
10,CCOC(=O)C(C(=O)OCC)c1cc(Br)c2noc3c2c1C(=O)c1ccccc1-3,> 50
11,COc1ccc(-n2c(NC(=O)c3ccc(Br)o3)c(C#N)c3nc4ccccc4nc32)cc1,> 50
12,COc1cc(/C=C2\SC(=S)N(Nc3ncc(C(F)(F)F)cc3Cl)C2=O)cc(OC)c1OC,> 50
13,Oc1c(C=C2N=c3ccccc3=N2)sc(=S)n1-c1ccc(F)cc1,> 50
14,CCCN1C(=O)/C(=C/C=C2\N(CC)c3ccccc3C2(C)C)SC1=S,> 50
15,CCOC(=O)C1=C(c2ccccc2)N=c2s/c(=C\c3cc(OC)c(OC)c(OC)c3)c(=O)n2C1c1cccs1 (stereo unspecified),> 50
16,O=C(NCc1ccccc1)c1ccc2nc(-c3ccco3)c(-c3ccco3)nc2c1,> 50

row,Structure (SMILES),IC50 [µM]
1,CCn1nc(-c2ccccc2)c2nc3ccccc3nc21,> 50
2,C=CCn1c(SCC(=O)Nc2ncc(Cc3cc(C(F)(F)F)ccc3Cl)s2)nnc1-c1ccncc1,> 50
3,O=[N+]([O-])c1ccc(N(c2ccccc2)c2ccccc2)cc1,> 50
4,COc1ccc(Cc2nnc(NC(=O)Cc3cccs3)s2)cc1,> 50
5,O=C(c1ccc2c(=O)n(Cc3ccc4c(c3)OCO4)c(=S)[nH]c2c1)N1CCCCC1,> 50
6,Cc1cc2cc(CNC(=O)c3ccc(S(=O)(=O)N4CCCCC4)cc3)ccc2n1C,> 50
7,Cc1c(NC(=O)CCN2C(=O)c3ccccc3C2=O)c(=O)n(-c2ccccc2)n1C,> 50
8,CN(C)c1ccc(/C=C/C=C2/SC(=S)N(c3ccccc3)C2=O)cc1,> 50
9,CN(C)c1ccc(/C=C/C(=O)c2cccc(Br)c2)cc1,> 50
10,CC(=O)Nc1ccc(NC2=Nc3ccccc3N3C2=Nc2c(c(C)nn2-c2ccccc2)C3c2ccccc2)cc1 (stereo unspecified),> 50
11,CCCOc1ccc(-c2nn(-c3ccccc3)cc2/C=C2\SC(=S)N(C3CCS(=O)(=O)C3)C2=O)cc1 (stereo unspecified),> 50
12,CCOC(=O)c1c(NC(C)=O)sc2c1CCC(C=O)=C2Sc1ccccc1,> 50
13,CCOC(=O)c1c(NC(=S)Nc2ccccc2)sc2c1CCN(CCc1ccccc1)C2,> 50
14,COc1ccc(C(c2nnnn2Cc2cccs2)N2CCN(c3ccccc3F)CC2)cc1 (stereo unspecified),> 50
15,Cn1cc([N+](=O)[O-])c(C(=O)Nc2ccc3c(c2)OCCO3)n1,> 50
